Source: PubChem BioAssay (NCATS)
Values joined by “and” are separate entries in the source; they are usually repeats but may differ in a detail not shown here. Equal values may be shown once. Inconclusive results are not listed. Active and inactive are the calls of the source. Unless noted, calls come from the whole dose curve; as a rule, active = well fitted activation curve with a large enough effect; inconclusive = small, poorly fitted or top-dose-only effect; inactive = flat fitted curve, though single readings scatter.

Assay: Confirmation and Secondary Assay for Modulators of Hemoglobin Beta Chain Splicing at IVS2 654 locus (AID 910);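 note: HeLa cells stably carrying EGFP split by mutant beta-globin IVS2-654 intron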
Details: HeLa EGFP-654 splicing reporter, GFP fluorescence, 48 h; series mostly up to 46.1 µM; activation (splicing correction): at the top concentration
How it was run: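 HeLa cells stably expressing EGFP interrupted by β-globin IVS2-654 intron, seeded overnight in Opti-MEM/2% FCS, then treated 2 days at 37 °C. Restored splicing read as total peak GFP intensity per well by laser scanning cytometry (488 nm excitation, 500–520 nm emission); 500 nM antisense PNA as control.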
Note: % of control where 0% means no effect.

Activation (splicing correction), inactive:
COc1cccc(-c2cc(=O)c3ccc(OC)cc3o2)c1 2.49% [at 38.3 µM]
COc1ccc(-c2coc3c(OC)c(OC)cc(O)c3c2=O)cc1 2.77%
CNC1CCC(c2ccc(Cl)c(Cl)c2)c2ccccc21 (stereo not given) -7.58%
CC(C)c1c(O)ccc2c1CCC1C(C)(C)CCC[C@@]21C (stereo not given in full) -7.5%
COc1ccc(C2COc3c(ccc(O)c3OC)C2)c(OC)c1O (stereo not given) 5.54%
C=C1C([C@@]2(C)C(OC(C)=O)CC(=O)O[C@@](C)(COC(C)=O)C2CC(=O)OC)C(OC=O)C(OC(=O)C(O)C(C)CC)[C@]2(C)C(c3ccoc3)CC(=O)C12O (stereo not given in full) -1.22%
C=CC(C1=CC(=O)C(OC)=C(OC)C1=O)c1ccccc1 (stereo not given) -1.59% [at 38.3 µM]
CC1(C)CC[C@]2(C(=O)O)C(O)C[C@@]3(C)C(=CCC4[C@@]5(C)CCC(O)C(C)(C)C5CC[C@@]43C)C2C1 (stereo not given in full) -1.15% [at 38.3 µM]
CCC(=O)OCC(=O)C1(OC(=O)CC)C(C)CC2C3CCC4=CC(=O)C=CC4(C)C3(Cl)C(O)CC21C (stereo not given) -3.84%
COC(=O)c1c(C)cc(O)cc1O 0.858% [at 38.3 µM]
C#CCCCCCCCCCCCC(O)CC(O)COC(C)=O (stereo not given) -7.54%
CCCN1CC(CSC)C[C@H]2c3cccc4[nH]cc(c34)C[C@H]21 (stereo not given in full) 1.7%
CCC1CN2CCc3cc(OC)c(OC)cc3C2CC1CC1NCCc2cc(OC)c(OC)cc21 (stereo not given) -8.31%

outcome, inactive:
COc1cc(C2c3cc4c(cc3C(O)[C@H]3COC(=O)C23)OCO4)cc(OC)c1OC (stereo not given in full)

Assay: qHTS Assay for Identification of Small Molecule Agonists for Hypoxia Response Element Signaling Pathway (AID 914; active = well fitted activation curve with a large enough effect in the signal ratio, with a control signal flat, not every such curve was filed as active; the % refers to the signal ratio)
Details: ME-180 (cervical carcinoma) HRE-bla reporter, beta-lactamase ratio, CoCl2, 17 h; stronger effect = higher value
How it was run: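 Reporter activity (beta-lactamase, CCF4 460nm/530nm ratio) in HRE-bla ME-180 cells is recorded after 17 h compound exposure with EC50 CoCl2 at 37 degrees Celsius. AC50 values come from titration data.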

activation, inactive:
CC(C)C(=O)N[C@@H]1CCCN1C(=O)/C=C\c1ccccc1 12.7%
CCc1cc2c(nc1CC)CCN(CC/C(C)=N/OC[C@@H](O)[C@@H]1O[C@@H]3OC(C)(C)O[C@@H]3[C@H]1O)C2 -8.78%
CO[C@H]1COC(=O)C/C=C\[C@H](C)COC(=O)[C@@H](OCc2ccccc2)/C=C\[C@@H]1C -11.2%
COc1ccc(COC(=O)N/N=C2/C[C@@H](O)[C@@H](O)[C@@H]3[C@@H]4C(=O)N(c5cccc(Oc6ccccc6)c5)C(=O)[C@H]4CC[C@@H]23)cc1 -7.26%
C#CCCCO/N=C1/C[C@@H](O)[C@@H](O)[C@@H]2[C@@H]3C(=O)N(C4CCCCC4)C(=O)[C@H]3CC[C@H]12 7.1%
C=CC[C@@H]1C=C[C@@H](O/N=C\C[C@@H]2C=C[C@H](OC(C)=O)[C@H](COC(C)=O)O2)[C@@H](CO)O1 4.01%
C/C(CCN1CCc2nc(-c3ccccc3)c(-c3ccccc3)cc2C1)=N\O[C@@H](C)CN1CCCc2nc(C)c(C)cc21 24.9%
CC(C)=CCC/C(C)=C/CO/N=C1/[C@H]2O[C@@H]2[C@@H](O)[C@H]2[C@H]1CCn1c(=O)n(Cc3cc4c(cc3Cl)OCO4)c(=O)n12 3.23%
C/C(CCN1CCc2nc(-c3ccccc3)c(-c3ccccc3)cc2C1)=N\O[C@@H](C)c1cn([C@H](CO)Cc2ccccc2)nn1 -1.74% and -5.69%
CCCNC(=O)OC[C@@H]1O[C@H](CCON=C(C)C)C=C[C@@H]1Oc1ccc(OC)cc1 -3.17%
COc1ccc(-c2ccc3c(n2)CCCN3C[C@H](O)CN2CCCc3nc(-c4ccc(Br)cc4)ccc32)cc1 17.4% and 18.3%
